An excerpt weighted towards active compounds, which were near 10% of everything screened.
KB-V1 MDR tox: KB-V1 MDR subline cytotoxicity | KB-V1 MDR cells viability, CellTiter-Glo, 72 h | Potency, µM (series often up to 46.1 µM), usual class: cytotoxic | 400,000 compounds, 3.4% hits | AID 1347076; further: on the % scale 0 is the no-effect control and ±100 the full control effect; nearly all actives have a fitted effect of over 60% in size
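Drug-selected KB-V1 cells, grown in DMEM lacking phenol red with 10% FBS, receive compound titrations; after three days at 37 degrees C, surviving cell ATP is quantified by CellTiter-Glo luminescence and responses normalized and curve-fitted.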
MCF10A rereplic: inducers of DNA re-replication in MCF 10A breast cells; MCF 10A DNA re-replication, Hoechst nuclear intensity, 48 h; Potency, µM (highest dose often 46.1 µM), inactives show at the top dose activity, positive = re-replication, usual class: activators; 350,000 compounds, 2.9% hits; further: % of control where 0% means no effect; nearly all actives have a fitted effect of over 50% in size
KB-3-1 tox: KB-3-1 parental cell cytotoxicity. KB-3-1 viability, CellTiter-Glo ATP luminescence, 72 h. Potency, µM (doses to about 46.1 µM), usual class: cytotoxic. 400,000 compounds, 1.4% hits. AID 1347075; further: on the % scale 0 is the no-effect control and ±100 the full control effect; nearly all actives have a fitted effect of over 60% in size
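Luminescent ATP read-out (CellTiter-Glo) measures survival of drug-naive KB-3-1 cells after 72 h compound exposure at 37 °C. Titration series was screened from lowest to highest concentration, with DMSO vehicle plates as background controls.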
SW480 rerep: induces DNA re-replication in SW480 colon adenocarcinoma cells | 340,000 compounds, 1.8% hits | Potency, µM (top dose mostly 46.1 µM), for inactives: at the highest dose re-replication activation, usual class: activators | SW480 DNA re-replication, Hoechst DNA content imaging, 48 h; further: % of control where 0% means no effect; nearly all actives have a fitted effect of over 55% in size
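Hoechst fluorescence of nuclei (405 nm excitation, 500-530 nm emission) measured by plate-scanning imager after 48 hr compound exposure at 37 C; re-replication scored as increased number of nuclei with elevated intensity.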
RORg inh: inhibitors of mouse ROR gamma transcriptional activity. P51450. Drosophila S2 Gal4-RORgamma UAS-luciferase reporter, 20 h. Potency, µM (series often up to 53.6 µM), without a hit: top-dose activity change, negative = inhibition, actives largely listed as inhibitors. 310,000 compounds, 5.4% hits; further: on the % scale 0 is the no-effect control and ±100 the full control effect; nearly all actives have a fitted effect of over 60% in size
Target sequence (P51450 whole entry, looked up, the tested form may be a part): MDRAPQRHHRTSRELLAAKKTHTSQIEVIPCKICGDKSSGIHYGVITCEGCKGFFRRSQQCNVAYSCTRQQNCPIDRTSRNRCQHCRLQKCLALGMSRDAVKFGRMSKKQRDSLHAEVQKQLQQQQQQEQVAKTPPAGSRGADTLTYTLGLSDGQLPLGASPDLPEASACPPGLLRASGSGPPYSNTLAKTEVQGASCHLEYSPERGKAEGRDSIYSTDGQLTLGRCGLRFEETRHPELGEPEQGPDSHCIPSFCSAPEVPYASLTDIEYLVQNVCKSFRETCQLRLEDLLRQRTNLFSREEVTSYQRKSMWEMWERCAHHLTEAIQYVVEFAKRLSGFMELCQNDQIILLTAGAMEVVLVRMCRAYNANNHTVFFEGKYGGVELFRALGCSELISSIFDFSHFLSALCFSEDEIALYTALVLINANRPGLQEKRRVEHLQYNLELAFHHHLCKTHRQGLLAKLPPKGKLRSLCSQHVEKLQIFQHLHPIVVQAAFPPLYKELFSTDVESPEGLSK
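Luciferase reporter read in Schneider cells carrying Gal4-RORγ (mouse) and UAS-Photinus luciferase; cells given compound 1 h before 700 uM copper sulfate induction, then incubated 20 h at ambient temperature.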
Gal4-VP16 FLuc: Gal4-VP16 reporter inhibition counter-screen. Drosophila S2 Gal4-VP16 UAS-luciferase, luminescence, 20 h. Potency, µM (titrated, usually from 53.6 µM), for the others: at the highest dose activity, negative = inhibition, hits mostly inhibitors. 310,000 compounds, 3.5% hits. AID 2546;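 further: Gal4-VP16 expression switched on by copper sulfate through the metallothionein promoter; on the % scale 0 is the no-effect control and ±100 the full control effect; nearly all actives have a fitted effect of over 50% in size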
* = called active by the depositor; i = inactive; ? = inconclusive; · = no result given; [ ] = another dose, or the depositor's remark. The call rests on the fitted dose curve; in most records, active means well fitted curve in the direction sought with a large enough effect; inconclusive means small, poorly fitted or top-dose-only effect, or another doubt; inactive means no such curve, though single readings can be large; an effect the other way counts as inactive or inconclusive. Potency means the concentration at half of the fitted maximal effect.

SMILES	KB-V1 MDR tox	MCF10A rereplic	KB-3-1 tox	SW480 rerep	RORg inh	Gal4-VP16 FLuc
COc1ccc(-n2c(COc3ccc(C)cc3)nnc2SCc2ccc(C#N)cc2)cc1	6.5µM*	6%	i	1%	28%	0%
CC(C)CC(=O)NC(=S)Nc1cc(C(F)(F)F)ccc1N1CCOCC1	18µM*	2%	i	?	7.9µM*	7.1µM*
N#C/C(=N\Nc1ccccc1)C(N)=S	i	-31%	i	-1%	13µM*	?
Cc1nc2c(C(=O)O)cnn2c(C)c1Cc1ccccc1	i	·	i	·	·	·
Cc1cc2ccccc2n1CCNC(=O)C1CCCC1	18µM*	-1%	i	-4%	10%	-3%
Cc1[nH]nc(-c2cccnc2)c1N=NN(C)C	16µM*	1.6µM*	?	2.6µM*	·	·
COc1cc(NC(=O)c2ccco2)c(C(=O)OCC(=O)c2c[nH]c3ccccc23)cc1OC	i	23µM*	i	?	?	?
CCN(c1ccccc1)S(=O)(=O)c1ccc(C(=O)Nc2ncccc2O)cc1	?	13%	i	-1%	20µM*	?
CCN(CC)c1ccc(/C=C(\C#N)C(=O)c2ccc(Br)cc2)cc1	i	13µM*	i	?	?	?
Cn1nnc2c(N3CCN(c4ccccc4Cl)CC3)ncnc21	i	·	i	·	·	·
CC(=O)c1ccc2c3c(cccc13)C(=O)N(c1c(C)nn(C)c1C)C2=O	i	1%	i	-5%	-9%[0.365 µM]	·
Cc1ccc(Cn2c(=O)n(CCc3ccccc3)c(=O)c3sc4ccccc4c32)cc1	i	·	i	·	·	·
COc1cccc(-c2nn(C)c3sc(C(=O)NCc4ccc(OC)cc4OC)cc23)c1	i	·	i	·	·	·
COc1cc(C(=O)Nc2cccc(OCc3cc(=O)n4c(C)csc4n3)c2)cc(OC)c1OC	i	·	i	·	·	·
CC(NC(=S)Nc1ccc(OC(F)F)c(Cl)c1)C(C)(C)C (centres undefined)	?	24%	?	19%	2.8µM*	13µM*
CCOc1ccc(NC(=O)/C=C/c2ccc(OC)cc2)c([N+](=O)[O-])c1	i	1%	i	-7%	-6%	-14%
CC(C)C[C@@H](CC(=O)N[C@@H](CCCN)CC(=O)N[C@@H]1CCCC[C@H]1C(=O)N[C@H](CC(=O)N[C@@H](CCC(=O)O)CC(=O)O)CC(C)C)NC(=O)[C@@H]1CNCC[C@H]1N	·	·	·	·	-28%	-1%
O=C(O)c1cc(O)ccc1N=Nc1ccccc1	i	23µM*	i	?	20%	6%
COc1cccc(NC(=S)Nc2cccnc2)c1	i	1%	i	-156%	?	-11%
CCN1C(=O)/C(=C2/Sc3ccccc3N2CC)S/C1=N\c1ncn[nH]1	23µM*	?	i	24%	11µM*	5µM*
O=C(Nc1ccc(Br)cc1Cl)c1cnn2c1NC(=C1CC1)C=C2C(F)F	i	·	i	·	·	·

Compound activity from PubChem BioAssay.
